# In PubChem BioAssay (NCATS):
# Results filed as inconclusive are left out. A number with no mark means an inactive call. Active and inactive are the calls of the source. Calls follow the shape of the dose curve; as a rule, active = well fitted inhibition curve with a large enough effect; inconclusive = small, poorly fitted or top-dose-only effect; inactive = flat fitted curve, though single readings scatter.
# System: NIH3T3
# Assay: Cytotoxic Profiling of Annotated Libraries Using Quantitative High-Throughput Screening (AID 1296008); also: nearly all actives have a fitted effect of over 60% in size
# Settings: Five cell lines viability, CellTiter-Glo ATP luminescence, 48-72 h; max response: stronger effect = lower value
# How it was run: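 Cells exposed to compounds for 48 or 72 hr at 37 degrees Celsius. Viability read as ATP-coupled luminescence with CellTiter-Glo after 10 min at room temperature.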
# % is scaled to controls: 0 for no effect and ±100 for the full control effect; potency is read from the fitted curve at half-maximal effect.
Structure (SMILES),max response [%],Potency,outcome
O=C(Nc1ccccc1)N1CCC(Cc2cnc3ccccc3c2)CC1,2.45,–,–
C=C1C(=O)O[C@@H]2/C=C(\CO)CC/C=C(/C=O)C[C@@H](O)[C@@H]12,–,16.4 µM (active),–
COC(=O)N1CC2(CC2)C[C@H](C(=O)NO)[C@H]1C(=O)N1CCN(c2ccccc2)CC1,–,–,inactive
NC(=O)c1cnc(N[C@@H]2CCCC[C@@H]2N)nc1Nc1cccc(-n2nccn2)c1,–,23.4 µM (active),–
O=C(Nc1ccc(C(O)(C(F)(F)F)C(F)(F)F)cc1)c1ccc(C(F)(F)F)cc1,–,20.6 µM (active),–
COc1ccc2c(c1)C(C(=O)N(Cc1ccc(N(C)C)cc1)c1ccc(C(C)C)cc1)CCC2 (stereo unspecified),3.67,–,–
COc1cc2c(Nc3cc(F)c(Cl)c(Cl)c3)ncnc2cc1OCC1CCCN(C)CCC1,–,5.17 µM (active),–
Cc1cc(NC(=O)c2cccc(NC(=O)/C=C/CN(C)C)c2)ccc1Nc1nccc(-c2cccnc2)n1,–,18.4 µM (active),–
OC(c1ccc(-c2ccc(CN3CCN(Cc4ccncc4)CC3)cc2)c(F)c1)(C(F)(F)F)C(F)(F)F,-11.3,–,–
CC(=O)NC(C(=O)O[C@H]1CCC(C)(C)[C@@H]2CC=C3C(=O)OCC3(O)[C@@]12C)C(C)C (stereo partly specified),–,–,inactive
COc1cc2c(cc1NS(=O)(=O)c1ccc(Br)cc1C)n(C)c(=O)n2C,1.72,–,–
COc1ccc(CN2CCN(C(=O)CCNC(=O)c3ccc(C(C)(C)C)cc3)CC2)cc1,3.24,–,–
Nc1nc(Cl)nc2c1ncn2C1OC(CO)C(O)C1F (stereo unspecified),–,1.03 µM (active),–
COc1cc(/C=C2\CCCN([C@@H](C)c3ccc(F)cc3)C2=O)ccc1-n1cnc(C)c1,-4.02,–,–
C#Cc1cccc(Nc2nc3cc(C(=O)O)ccc3c3cncnc23)c1,-50.8,–,–
C=C[C@@]1(C)C=C2C(=O)C(O)=C3[C@](C)(C(=O)O)CC[C@@H]4C[C@]34[C@]2(O)C(=O)C1,–,3.6 µM (active),–
